In PubChem BioAssay AID504334 (NMMLSC, 2011):
The source made the active and inactive calls.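 How the source made its calls: active means response relative to DMSO over 150%; inconclusive means yeast strain with under 70 recorded events; inactive means the rest.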

Assay: AGP1-GFP expression modulators, hit retest, confirmation, cell-based, flow cytometry, S. cerevisiae, cherry pick set 3 (AID 504334);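 further: median GFP fluorescence per well by flow cytometry over the all cells gate; ratio of sample to mean DMSO control signal so DMSO = 100% not 0%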
Details: S. cerevisiae AGP1-GFP strain, 3 h, at 10 µM, hits give high values

Percent response vs DMSO, inactive:
CC(=O)C(Cl)C(=O)Nc1ccccc1 (stereo not given) 105%
CCC(C)Nc1nc(N)c([N+](=O)[O-])c(Nc2ccccc2OC)n1 (stereo not given) 104%
C/C(=C\C(=O)c1ccc(C)cc1)Nc1cccc(O)c1 101%
COc1cccc(N/C=C/C(=O)c2ccc(C)cc2)c1 99.8%
CNc1nc(N)c([N+](=O)[O-])c(Nc2cccc(Cl)c2)n1 104%
